Source: PubChem BioAssay AID1851 (National Center for Advancing Translational Sciences (NCATS), 2009)
The campaign covered roughly 16,000 compounds. About 2,600 (16%) were called active. Not shown: some 20% with an inconclusive outcome. Calls follow the shape of the dose curve; as a rule, active = well fitted curve in the direction sought with a large enough effect; inconclusive = small, poorly fitted or top-dose-only effect, or effect the other way; inactive = no such curve, though single readings can be large or run the other way. A selection follows. The source holds several records for some structures; these can differ, active in one and inactive in another.

Molecular target: Cytochrome P450 2D6 (Homo sapiens) (UniProt P10635)
Sequence (P10635 whole entry, looked up): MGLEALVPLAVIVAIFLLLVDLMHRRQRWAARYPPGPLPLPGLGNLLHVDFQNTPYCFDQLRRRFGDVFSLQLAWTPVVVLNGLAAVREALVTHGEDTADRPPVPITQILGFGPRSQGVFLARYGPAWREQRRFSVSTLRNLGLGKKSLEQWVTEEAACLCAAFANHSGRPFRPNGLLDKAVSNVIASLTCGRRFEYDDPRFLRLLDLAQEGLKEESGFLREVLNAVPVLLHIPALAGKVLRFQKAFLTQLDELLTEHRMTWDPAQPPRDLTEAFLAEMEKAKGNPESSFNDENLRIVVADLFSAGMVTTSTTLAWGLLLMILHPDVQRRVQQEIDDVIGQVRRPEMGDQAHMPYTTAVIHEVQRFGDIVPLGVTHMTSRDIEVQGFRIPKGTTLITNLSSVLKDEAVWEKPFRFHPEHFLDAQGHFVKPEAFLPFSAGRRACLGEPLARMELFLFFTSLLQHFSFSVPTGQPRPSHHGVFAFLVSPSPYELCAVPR
Test: Cytochrome panel assay with activity outcomes
Conditions: recombinant CYP, pro-luciferin dealkylation, luminescence, p450-cyp2d6; series mostly up to 57.1 µM
% is scaled to controls: 0 for no effect and ±100 for the full control effect.

activity, negative = inhibition, inactive:
NCC(=O)Nc1ccc(Cl)cc1C(=O)c1ccc[nH]1 3.55% [at 11.4 µM], CCOC(=O)CCN1C(=O)[C@H]2[C@@H]3[C@H](O)[C@H](O)CC(=O)[C@H]3CC[C@H]2C1=O -6.39% [at 11.4 µM], CC(C)CO/N=C1/[C@H]2O[C@@H]2[C@@H](O)[C@H]2[C@H]1CCn1c(=O)n(C)c(=O)n12 1.5% [at 11.4 µM], Nc1nc(-c2ccccc2)c(-c2ccccc2)c(-c2nc(N)nc(-c3ccccc3)c2-c2ccccc2)n1 -0.539% [at 11.4 µM], CS[C@]12C(=O)C[C@]3(C)[C@@H](CC[C@@]3(O)C(=O)CO)[C@@H]1CCC1=CC(=O)CC[C@]12C 0.401% [at 11.4 µM], O=C1CC[C@H](NC(=O)c2ccccc2)C(=O)N1 1.49% [at 11.4 µM], CO[C@@H]1/C=C\CC(=O)N[C@@H](C)C(=O)OC[C@H](NS(=O)(=O)c2ccc(C)cc2)[C@H](C)/C=C\CC(=O)OC[C@H]1C -18.7% [at 11.4 µM]

AC50, inactive:
O=C1CCc2cc(OCCCCc3nnnn3C3CCCCC3)ccc2N1, COC(=O)c1c(-c2cc(OC)c(OC)c(OC)c2)c2ccnc(OCc3ncccn3)c2c(=O)n1Cc1ccnc(C)c1, CC1Cc2ccccc2N1Cc1nc2cc(C(F)(F)F)ccc2c(=O)[nH]1 (stereo unspecified), Cc1cc(C(=O)NNC(=S)NC(C)c2ccccc2)c2ccccc2n1 (stereo unspecified), CCN1CCc2nc(NC(=O)c3ccc4c(c3)OCCO4)sc2C1, CCC(C)Nc1nc(OCC(F)(F)F)nc(OCC(F)(F)F)n1 (stereo unspecified), CCOc1ccc(NC(=O)c2ccc(Br)o2)c([N+](=O)[O-])c1, Cn1cnnc1SCC(=O)OCN1C(=O)c2ccccc2C1=O, COCCn1c(=O)cnc2cnc(Oc3ccccc3)nc21, COc1ccc(/C(O)=C2\C(=O)C(=O)N(c3cc(C)on3)C2c2ccc(OC)c(OC)c2)cc1OC (stereo unspecified), Cc1c(NC(=O)Cn2ccc([N+](=O)[O-])n2)c(=O)n(-c2ccccc2)n1C, C[C@@]12C(=O)OC(=O)[C@@]1(C)[C@@H]1CC[C@@H]2O1, CCN(CC)C(=O)Cn1cnc([N+](=O)[O-])n1, CC(=O)c1nnn(-c2nc(N)nc(N(c3ccccc3)c3ccccc3)n2)c1C, NCCCCN, COc1cccc(C(=O)Nc2ccc(-c3nnc(-c4ccco4)o3)cc2)c1, COCCNC(=O)c1ccc2c(c1)ncn2-c1ccc(F)c(F)c1, O=c1[nH]c(=S)[nH]nc1Cc1ccccc1, CC1(C)CC2(CC(C)(C(=O)CSc3nc4ccccc4s3)OC2=O)C(=O)O1 (stereo unspecified), COc1c(O)cc2c(c1O)[C@@H]1O[C@@H](CO)[C@@H](O)[C@@H](O)[C@@H]1OC2=O, CC(=O)[C@@H]1CC[C@@H]2[C@@H]3C[C@H](C)C4=CC(=O)CC[C@@]4(C)[C@H]3[C@H](O)C[C@]21C, Cc1ccc(-n2c3c(c(=O)[nH]c2=O)C(NS(=O)(=O)c2ccc(C)cc2)(C(F)(F)F)C(=O)N3)cc1 (stereo unspecified), O=C1OC(OC2CCCCC2)(c2ccccc2)c2ccccc21 (stereo unspecified), CCCc1cc(=O)oc2cc(OCc3cc(OC)c(OC)c(OC)c3)c(Cl)cc12, CCN(CC)c1nc(Nc2ccccc2)nc(Oc2ccc(C(=O)OC)cc2)n1, CC1CC(=O)c2cnc(N)nc2C1 (stereo unspecified), COCCn1c(=O)c(-c2cccc(C#N)c2)nc2cnc(N3CCN(C)CC3)nc21, CCCCCCCOC1(c2ccccc2)OC(=O)c2ccccc21 (stereo unspecified), Cn1cc(-c2nc3cnc(N4CCOCC4)nc3n(C3CC3)c2=O)c2ccccc21, COc1ccc2c(c1)-c1c(sn(-c3ccc(OC)c(OC)c3)c1=S)C(C)(C)N2, COCCn1c(=O)c(-c2cc(F)cc(F)c2)nc2cnc(Oc3ccccc3)nc21, CCSc1ncnc2c1sc1nc(-c3ccco3)c3c(c12)CC(C)(C)OC3, N[C@@H](CO)C(=O)O, Cc1noc(C)c1-c1cc(Nc2ccccc2)ncn1, O=C(NCCCc1ccccc1)c1cccs1

AC50, active:
Clc1ccc(COC(Cn2ccnc2)c2ccc(Cl)cc2Cl)c(Cl)c1 (stereo unspecified) 1 µM, CC(C)(C)c1ccc(C(=O)c2c[nH]c(C(=O)NCCCn3ccnc3)c2)cc1 5.01 µM, S=C(Nc1ccc2cn[nH]c2c1)Nc1ccc2cn[nH]c2c1 2 µM, c1cncc(CNc2ncncc2-c2ccc3c(c2)OCO3)c1 15.8 µM, CCCCCOC(=O)c1c(N)n(CCOC)c2nc3ccccc3nc12 25.1 µM, Cc1cc(Cl)ccc1OCC(=O)NCc1ccncc1 2.82 µM, O=C(c1ccc(CN2CCc3ccccc3C2)cc1)N1CCc2ccccc2C1 2 µM, O=C(COC(=O)c1cccnc1)c1ccc(Cl)c(Cl)c1 2.51 µM

AC50, 15.8 µM (active) and inactive:
Cc1ccc(OC[C@H](O)[C@H](C)NC(C)C)c2c1CCC2
